Measured values reported in the supplement of paper PMC11417369.
Over roughly 25,000 sequences, “ln(normalized median fluorescence intensity)” has its median near 9.3; the highest 2% begin near 10. The sample as a whole holds a higher share of the highest values than the screen did.

What follows are sequences tested on PF3D7_0420300 AP2 domain 1 (GST-tagged) (assay: gcPBM binding intensity (ln(normalized median fluorescence intensity)); higher = stronger DNA binding).
Method in brief: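 Binding of GST-tagged P. falciparum DNA-binding domains, expressed in E. coli and used at about 25 μg on average, was carried out for 1 h in 1× PBS containing 1% milk, 0.2 mg/ml BSA, 0.5% salmon testes DNA and 0.03% Triton X-100. The target was an Agilent 4 × 180k array of primer-extended double-stranded 36-bp intergenic genomic probes plus negative controls, read with Alexa488 anti-GST antibody at 488 nm. Binding intensity is the highest Masliner-normalised natural-log median intensity across replicate spots of either probe orientation.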

In order of rising “gcPBM binding intensity (ln)” value:
1. TTTTATAATTTATCTAAAAAAAAATAAAATAAAATG [TGCATGCA_negctrl_site429]  8.67
2. TTTTTATGTAGAATTTTTTTATTTTTTCAAAATGGA [CACACA_negctrl_site166]  8.69
3. TTGTTTCTCTTTAAAAGTACAAAAATGGTTACATAT [XGTACX_site3109]  8.95
4. AACATTTTTAAATATATAAAAATATATATATATATA [XGTACX_negctrl_site551]  8.97
5. TTGTTTTGCTAAAAATGTACTCTATATAAAAGCTTT [XGTACX_site4027]  8.98
6. TTTTCCCTTACAGAAAAAAAAAAATTCCTAACCCCG [CACACA_negctrl_site650]  9.03
7. ATAAATTCATTATATTGTACAAACAAATGAAAAAAA [XGTACX_site8304]  9.09
8. ATGTAATATATTATATGTACATATTTTTATGTAGAT [XGTACX_site5945]  9.2
9. TATTTTAATCGTAAGTGTACTCTTTTAAGTATATGT [XGTACX_site8591]  9.2
10. AACATAAAAAAAATATGTACATATATAATATATATA [XGTACX_site3764]  9.29
11. TGGCATATATATAAATGTACTTTCTTTCTATCTGTT [XGTACX_site8483]  9.34
12. TATATATATATTGAAGTGCAAAATACTGTACGTAAT  9.4
13. ACTATTAACAGTGTAGTGCAAAAAGGTTAATTATTA  9.42
14. GGACATTTTTATAAGGTGCACGGTTTTGATATTACT [GTGCAC_site9892]  9.46
15. AAAAAAAATATGAAAACACACATATATAAATAAATA [CACACA_site113]  9.55
16. TAAATAAATAAAAAAACACACATATAAATATAAATA [CACACA_site7815]  9.61
17. CATATATAAAAAAACACACACATATATATATATATA [CACACA_site1195]  9.63
18. CTTTTTTTTTTGTATTGTACTTTATTTTTACATCGT [XGTACX_site2918]  9.65
19. ATAATATGAAATATAACACACATATATAAAAACATT [CACACA_site866]  9.72
20. AAAAACGATTAATGTGTACACACATAGTTATAAACA [CACACA_site8659]  9.74
21. TATAAGAAAAATAACACACACATAAACATAAATACA [CACACA_site5536]  9.87
22. ATTAAATAAAAAAACACACACATATATACATATATA [CACACA_site3445]  9.89
23. TATATAAATATACAAACACACATACAAACATATATA [CACACA_site4754]  9.9
24. TAAATAAAAAAACACACACACATATATATATATATA [CACACA_site2269]  9.94
25. AATAAATATATAAATACACACAAACATACATATATA [CACACA_site9340]  9.96
26. AAAAAAAAAAAAAACACACACACAAGAGTATATAAA [CACACA_site6580]  9.99
27. TGATGATATAAAAACACACACATATAATATAATACT [CACACA_site1208]  10
28. AAAAAACATACATACACACACATAAATATATATATT [CACACA_site2699]  10.1
29. AATATAAGAAAAATAACACACACATAAACATATATA [CACACA_site8899]  10.1
30. GAGATAAAATAAAACACACACATATATATATAGAAT [CACACA_site2197]  10.1
31. TACATACATAAACACACACACACATATATATATATA [CACACA_site8953]  10.1
32. AAAAAAAAAAATATCACACACACATAAATATAAACA [CACACA_site7138]  10.1
33. AAAAAAAAATATCACACACACATAAATATAAACCAA [CACACA_site2279]  10.1
34. TATATACATAAACACACACACACATATATATATATA [CACACA_site8707]  10.1
35. TATAAGAAAAATAACACACACATAAACATATATACA [CACACA_site2785]  10.2
36. ATATATATAAAACACACACACACATGGTTTAAAACT [CACACA_site4219]  10.2
37. AAAAAAAAAAAACACACACACACATAAATATATATA [CACACA_site149]  10.2
38. ATATATATAAAACACACACACACATGTTTTAAAACT [CACACA_site78]  10.2
39. AAAAAAAAAAATATCACACACACATAAATATAAACC [CACACA_site2278]  10.2
40. CATATACATAAACACACACACACATAAATAAATATA [CACACA_site4864]  10.2
41. AAAAAAAAAAAACACACACACACACTAGTATATAAA [CACACA_site4783]  10.2
42. ATAATATGAAAACACACACACACACTAATAAAAAAA [CACACA_site8617]  10.2
43. AAAAAAAACATACATACACACACATAAATATATATA [CACACA_site8864]  10.3
44. TAGATACATAAACACACACACACATACATATATACA [CACACA_site9139]  10.3
